Assay results taken from PubChem BioAssay (NCI).
This is part of a sample that, as a whole, favours compounds with a hit. Of some 83,000 tested, about 20% had one in any assay.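 The test compound was applied at a single concentration to cells in 96-well plates for 48 hours, and percent growth was recorded.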 Values without a mark were called inactive. Activity calls are given as the source filed them. The calls were made as follows: active = growth percent below 10; inactive = the rest.

Key:
Assay in all cases: NCI-60 one-dose screen, 48 h (100 = growth as untreated, 0 = no growth, -100 = all killed)
Conditions in all cases: 10 µM unless noted
SK-MEL-2 melanoma = test system: SK-MEL-2 melanoma
EKVX NSCLC = test system: EKVX NSCLC
SN12C renal = test system: SN12C renal
UO-31 renal = test system: UO-31 renal
TK-10 renal = test system: TK-10 renal
ACHN renal = test system: ACHN renal
CAKI-1 renal = test system: CAKI-1 renal
A498 renal = test system: A498 renal
CCRF-CEM leukemia = test system: CCRF-CEM leukemia
MOLT-4 leukemia = test system: MOLT-4 leukemia

Row | Structure (SMILES) | growth (SK-MEL-2 melanoma) | growth (EKVX NSCLC) | growth (SN12C renal) | growth (UO-31 renal) | growth (TK-10 renal) | growth (ACHN renal) | growth (CAKI-1 renal) | growth (A498 renal) | growth (CCRF-CEM leukemia) | growth (MOLT-4 leukemia)
1 | C#CCN(C)CCCOc1ccc(N(C)C(=O)c2cc(C(C)C)c(O)cc2O)cc1Cl | -6.01% (active) | 15.9% | 11.5% | 16.5% | 21.4% | 15.7% | 16.6% | 39.7% | 13.9% | -14% (active)
2 | CN(C)C(=O)c1cc(-c2ccc3ncnc(N4CCc5cc(F)c(Cl)cc54)c3c2)cnc1N | -86% (active) | -84.3% (active) | -9.32% (active) | -10.3% (active) | -69.4% (active) | 2.02% (active) | -76.5% (active) | -84.2% (active) | -20.5% (active) | -38.3% (active)
3 | COc1ccccc1Nc1nnc(-c2c[nH]c3ccccc23)o1 | -13.6% (active) | 10.2% | 14.5% | 32.5% | 22.8% | 23.1% | 22% | 81.9% | 8.16% (active) | 1.78% (active)
4 | COc1cc(NC(=O)C(C)C)ccc1C(=O)NC(=S)Nc1ccc(S(N)(=O)=O)cc1 | 97.4% | 102% | 100% | 89.7% | 94.6% | 103% | 96.7% | 150% | 97.5% | 118%
5 | O=C1Nc2cc(-c3ccc(NS(=O)(=O)c4ccc(C(F)(F)F)cc4)cc3)ccc2/C1=C/c1ccc[nH]1 | 22.5% | 19.5% | 4.64% (active) | 31.1% | 32.5% | 31.1% | 32.9% | 28.9% | 18.5% | 6.52% (active)
6 | COc1cc(/C=C/C(=O)c2cnn(-c3cc(=O)[nH]c4ccccc34)c2C)cc(OC)c1OC | 52% | 4.03% (active) | -1.59% (active) | 25.6% | 27.7% | 20.3% | 19.1% | 96.1% | -18.6% (active) | -12.8% (active)
7 | O=C1Nc2cc(-c3ccc(NS(=O)(=O)c4ccc([N+](=O)[O-])cc4)cc3)ccc2/C1=C/c1ccc[nH]1 | 13.9% | 3.18% (active) | -17.7% (active) | 34.9% | -2.87% (active) | -62.5% (active) | -17.4% (active) | -33.6% (active) | 27.5% | 15.8%
8 | Cn1cc(-c2cc(N)n3nc(-c4c[nH]c5ccc(Cl)cc45)cc3n2)c2cccnc21 | 81% | -71.9% (active) | -80% (active) | -77.5% (active) | -85.9% (active) | -98.8% (active) | -62.3% (active) | -79.7% (active) | -34.8% (active) | -37.8% (active)
9 | Clc1ccc(-c2nc3ccc(-c4nnc(SCc5ccccc5)o4)cc3[nH]2)cc1 | 75.3% | -24.4% (active) | -57.9% (active) | 49.3% | 90.6% | 45% | 37.5% | 112% | 34.1% | 27.7%
10 | N/C(=N\c1nc2ccccc2s1)NC(=O)Nc1ccccc1[N+](=O)[O-] | 20.5% | 38.7% | 5.63% (active) | 26.8% | 52.8% | 20.2% | 16% | 89% | 1.29% (active) | 15.2%
11 | CCCCNc1ccc2c3c(cccc13)C(=O)N(c1cccc(-c3nn(-c4ccccc4)cc3-c3nc4ccccc4s3)c1)C2=O | 98.1% | 96.4% | 101% | 70.4% | 110% | 96.3% | 82.2% | 131% | 105% | 113%
12 | C=CC(=O)Nc1ccc(C(=O)/C=C/c2ccc(N(C)C)cc2)c(O)c1 | 3.4% (active) | 17.3% | 5.34% (active) | 1.04% (active) | 23.9% | -47.5% (active) | -18.1% (active) | 42.8% | 11.2% | 7.05% (active)
13 | O=C(Nc1ccc(-c2ccc3c(c2)NC(=O)/C3=C\c2ccc[nH]2)cc1)Nc1ccc(Cl)c(C(F)(F)F)c1 | 34.2% | 25.3% | 19.4% | 36.1% | 42.1% | 37.3% | 39.3% | 39.2% | 27.4% | 9.33% (active)
14 | COc1cccc(/C=C/c2nc3ccccc3c(=O)n2CC(=O)Nc2ccccc2)c1 | 81% | 85.1% | 17.6% | -24.8% (active) | 11.7% | -15.6% (active) | 72.3% | 28% | 90.1% | 94.2%
15 | O=c1ccc(Cn2c(C(F)(F)F)cc3c(Cl)ncnc32)c[nH]1 | -86.2% (active) | 95.4% | 47.9% | -88.4% (active) | 111% | -54.5% (active) | 78.1% | 136% | 11.8% | -26.6% (active)
16 | COc1ccc2[nH]cc(-c3cc4nc(-c5cn(C)c6ncc(Br)cc56)cc(N)n4n3)c2c1 | -34.7% (active) | -82.7% (active) | -83.2% (active) | -69.1% (active) | -42.5% (active) | -97.6% (active) | -86.1% (active) | -51% (active) | -31% (active) | -27.5% (active)
17 | O=C(N=Nc1c(O)[nH]c2ccc(Br)cc12)c1ccc2nc(-c3ccc(Cl)cc3)[nH]c2c1 | 2.45% (active) | -14.1% (active) | -50.8% (active) | 73.2% | 54.3% | 50.5% | 68.1% | 115% | 7.74% (active) | -0.379% (active)
18 | CCCn1c(NC(=O)c2cccc(C(N)=O)c2)nc2ccc(CN3CCCCC3)cc21 | 105% | 103% | 88% | 65.3% | 99.3% | 60.3% | 50.2% | 159% | 96.4% | 98.9%
19 | O=C(c1ccc(O)cc1)C1[C@H](c2ccccc2Br)[C@@H](c2ccccc2)NC12C(=O)Nc1ccccc12 (stereo not given in full) | -3.4% (active) | 28.3% | 30.2% | 28.9% | 49.9% | 25.9% | 23.6% | 52.1% | 21.3% | 3.1% (active)
20 | COc1cc(CNC(=O)C[C@H](C)CCC=C(C)C)ccc1OCc1cn(-c2ccccc2F)nn1 | 78.6% | 78.3% | 76.1% | 71.9% | 95.8% | 65.3% | 55.1% | 103% | 97.3% | 74.8%
21 | O=C(NNC(=O)c1ccc(OCc2nc3ccc(Cl)cc3[nH]2)cc1)Nc1ccc(Cl)c(C(F)(F)F)c1 | 109% | 69.6% | 64.9% | 82.8% | 116% | 75.3% | 81% | 154% | 48.9% | 60.6%
22 | NNc1ncnc2sc3c(c12)CCN(Cc1ccccc1)C3 | 82% | 36% | 57% | 51.7% | 93.5% | 57.4% | 56.4% | 93.7% | 15.8% | 19.7%
23 | Cc1ccc(C2CC(c3ccc(S(=O)(=O)NCCNc4nc(N(C)C)nc(N5CCOCC5)n4)cc3)=Nc3c(N)nc(N)nc3N2)cc1 (stereo not given) | 86.2% | 38.4% | 51.5% | 36.9% | 96.4% | 68.2% | 43.4% | 105% | 17.3% | 3.09% (active)
24 | Cc1ccc(C(=O)Nc2cc(-c3ccncc3)cc(C(F)(F)F)c2)cc1C#Cc1cnc2cccnn12 | 37.9% | 64.3% | 34.8% | 31.4% | 63.7% | 46.6% | 40.8% | 48.9% | 30% | 31.3%
25 | COc1cncc(-c2ccc3ncnc(N4CCc5ccc(Cl)cc54)c3c2)c1 | 30.6% | -29.3% (active) | 20.3% | 1.93% (active) | 8.96% (active) | 10.5% | 8.52% (active) | 33.2% | -1.98% (active) | 4.34% (active)
26 | N#Cc1c(-c2ccc(F)cc2)nc(SCc2ccccc2)nc1N1CCNCC1 | -82.9% (active) | -98.3% (active) | -93.5% (active) | -82.7% (active) | -88.3% (active) | -99% (active) | -95.3% (active) | -13.8% (active) | -3.47% (active) | -0.64% (active)
